The results in this text go back to publication PMC11006913.

The test deals with T1, VENTX (Homo sapiens, UniProt O95231 78-163).
T1 sequence: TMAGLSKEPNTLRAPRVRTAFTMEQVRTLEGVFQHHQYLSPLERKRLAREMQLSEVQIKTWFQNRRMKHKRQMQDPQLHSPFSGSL
Briefly: PBM; 200 nM protein, PBS. The conditions noted are these: dsDNA, one strand shown.
For the sequence GCGGGTCC, the binding signal was 8.25 upbm affinity estimate (log intensity, higher = more binding, comparable within an allelic series).
Then CGTCCAGC, with 7.65 upbm affinity estimate (log intensity, higher = more binding, comparable within an allelic series); and GCCCATTA, with 13 upbm affinity estimate (log intensity, higher = more binding, comparable within an allelic series).
Then CACTGGGG, with 7.73 upbm affinity estimate (log intensity, higher = more binding, comparable within an allelic series).
Consider GGCCATTA, for which the binding signal was 12.3 upbm affinity estimate (log intensity, higher = more binding, comparable within an allelic series).
Next, AATAACAC: 9.93 upbm affinity estimate (log intensity, higher = more binding, comparable within an allelic series).
Next, CTCGGACC: 8.13 upbm affinity estimate (log intensity, higher = more binding, comparable within an allelic series).
Then CAGGGCCC, with 8.08 upbm affinity estimate (log intensity, higher = more binding, comparable within an allelic series); and TAATGGGA, with 12.4 upbm affinity estimate (log intensity, higher = more binding, comparable within an allelic series); and CCGAGTCC, with 8.13 upbm affinity estimate (log intensity, higher = more binding, comparable within an allelic series).
On to GCCGGCAC, for which the binding signal was 7.91 upbm affinity estimate (log intensity, higher = more binding, comparable within an allelic series).
Then CCGGGTGC, with 8.38 upbm affinity estimate (log intensity, higher = more binding, comparable within an allelic series).
With CTGGCGCA, the binding signal was 8.09 upbm affinity estimate (log intensity, higher = more binding, comparable within an allelic series).
Next, CGCCTGCC: 8.35 upbm affinity estimate (log intensity, higher = more binding, comparable within an allelic series); AATCCATT: 10.5 upbm affinity estimate (log intensity, higher = more binding, comparable within an allelic series).
GTTAATAA: the binding signal is 11.2 upbm affinity estimate (log intensity, higher = more binding, comparable within an allelic series).
CCGAATTA: the binding signal is 10.6 upbm affinity estimate (log intensity, higher = more binding, comparable within an allelic series).
Then CGTCGACG, with 7.91 upbm affinity estimate (log intensity, higher = more binding, comparable within an allelic series); and CGGCCCCA, with 8.34 upbm affinity estimate (log intensity, higher = more binding, comparable within an allelic series).
Turning to ACCAATCA, the binding signal is 10.7 upbm affinity estimate (log intensity, higher = more binding, comparable within an allelic series).
As to AGGGGGCG, the binding signal was 8.25 upbm affinity estimate (log intensity, higher = more binding, comparable within an allelic series).
Then AACGATTA, with 12.3 upbm affinity estimate (log intensity, higher = more binding, comparable within an allelic series); and CCCCTCAG, with 8.19 upbm affinity estimate (log intensity, higher = more binding, comparable within an allelic series); and CGGCCCCC, with 8.05 upbm affinity estimate (log intensity, higher = more binding, comparable within an allelic series).
Next, GCCAACCC: 7.96 upbm affinity estimate (log intensity, higher = more binding, comparable within an allelic series); AGCGATTA: 12.3 upbm affinity estimate (log intensity, higher = more binding, comparable within an allelic series); AATGTATC: 10.1 upbm affinity estimate (log intensity, higher = more binding, comparable within an allelic series).
Next, CCGAGGGC: 8.24 upbm affinity estimate (log intensity, higher = more binding, comparable within an allelic series).
For the sequence GAGTTCCC, the binding signal is 8.23 upbm affinity estimate (log intensity, higher = more binding, comparable within an allelic series).
Then CCCAGAGG, with 7.77 upbm affinity estimate (log intensity, higher = more binding, comparable within an allelic series); and GAAGCCGC, with 8.07 upbm affinity estimate (log intensity, higher = more binding, comparable within an allelic series).
Next, ACCCATTA: 12.9 upbm affinity estimate (log intensity, higher = more binding, comparable within an allelic series); ACCACGCC: 8.09 upbm affinity estimate (log intensity, higher = more binding, comparable within an allelic series).
Consider CTAATCGA, for which the binding signal was 12.5 upbm affinity estimate (log intensity, higher = more binding, comparable within an allelic series).
Then AAGTAAAC, with 9.73 upbm affinity estimate (log intensity, higher = more binding, comparable within an allelic series).
Next, CGATTAGC: 12.8 upbm affinity estimate (log intensity, higher = more binding, comparable within an allelic series).
On to CACTGCGC, for which the binding signal was 8.14 upbm affinity estimate (log intensity, higher = more binding, comparable within an allelic series).
Next, GCTCCGCC: 8.4 upbm affinity estimate (log intensity, higher = more binding, comparable within an allelic series); ATTAGGTG: 11.2 upbm affinity estimate (log intensity, higher = more binding, comparable within an allelic series).
Next, AATATTTG: 10 upbm affinity estimate (log intensity, higher = more binding, comparable within an allelic series).
